Each structure is given as a SMILES string. “And” between values parts separate entries of the source, which are not always exact repeats. Identical values can stand only once. The panel holds about 83,000 compounds, 20% with a hit somewhere; the sample as a whole holds those more often.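 Activity criterion: percent growth below 10, measured after cells in 96-well plates were exposed to a single compound concentration for 48 hours.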 Values without a mark were called inactive. The source made the active and inactive calls.

The record followed here is PubChem BioAssay (NCI).

For this experiment, the system named is MDA-MB-468 breast. The experiment in a line: NCI-60 one-dose screen, 48 h (100 = growth as untreated, 0 = no growth, -100 = all killed). To be noted: 10 µM unless noted.
Regarding `Fc1cc2c(cc1Cl)N(c1ncnc3ccc(-c4cnc5[nH]ncc5c4)cc13)CC2`, the growth was 49.5%.

Consider `O=C1OC(c2ccccc2)C(O)=C1c1ccccc1` (configuration not stated), for which the growth is 108%.

With `COc1ccc(-c2nc3ncccn3c2-c2nc3ccc(Br)cc3[nH]2)cc1`, the growth was 75.6%.

`COc1ccc(/C=C/C(=O)c2cc3c(N)c(C(=O)Nc4ccccc4)sc3nc2C)cc1`: the growth is 15.3%.

Regarding `O=C(/C(=C/c1ccc([N+](=O)[O-])cc1)SCc1ccccc1)c1ccc(Cl)cc1`, the growth is 70.4%.

`Nc1cc(N)c(N=Nc2ccc(S(=O)(=O)O)cc2)cc1N=Nc1ccc(-c2ccc(N=Nc3ccc(O)c(C(=O)O)c3)cc2)cc1`: the growth was 97.6%.

Regarding `c1csc([C@@H]2C[C@@H]3Cc4ccc5ccccc5c4N2O3)c1`, the growth is 99.2%.

Consider `O=C(NC(CSSCC(NC(=O)OCc1ccccc1)C(=O)O)C(=O)O)OCc1ccccc1` (configuration not stated), for which the growth is 84.5% and 102%.

In the case of `CC(=O)NC(C)(C)C(=O)N1CCC[C@H]1C(=O)NC(C)(C)C(=O)N[C@@H](C)C(=O)NC(C)(C)C(=O)NC(C)(C)C(=O)N[C@@H](CCC(N)=O)C(=O)NC(C)(C)C(=O)N[C@H](C(=O)NC(C)(C)C(=O)NCC(=O)N[C@@H](CC(C)C)C(=O)NC(C)(C)C(=O)N1CCC[C@H]1C(=O)N[C@H](C(=O)NC(C)(C)C(=O)NC(C)(C)C(=O)N[C@@H](CCC(N)=O)C(=O)N[C@@H](CCC(N)=O)C(=O)N[C@H](CO)Cc1ccccc1)C(C)C)C(C)C`, the growth is -1.54% [4.25 µM] (active).

Take `COc1ccc2oc(=O)cc(C3c4ccc([nH]4)C(c4cc(=O)oc5ccc(OC)cc45)c4ccc([nH]4)C(c4cc(=O)oc5ccc(OC)cc45)c4ccc([nH]4)C(c4cc(=O)oc5ccc(OC)cc45)c4ccc3[nH]4)c2c1` (configuration not stated): the growth is -38.6% (active).

For the compound `Oc1ccc(CSc2nnc(-c3ccncc3)o2)c2cccnc12`, the growth was 11.9%.

For the compound `CCO/C=N/C1=C(C#N)C(c2ccc(Cl)cc2)c2sc3c(CC)cccc3c2O1` (configuration not stated), the growth was -33.4% (active).

`COc1cc(/C=C/C(=O)c2ccccc2)cc(OC)c1OC`: the growth is 64.7%.

Consider `C[C@@H]1CCCCCCCCC[C@H](O)C(=O)C[C@@H](SC[C@@H](O)C(=O)O)C(=O)O1`, for which the growth was 104%.

As to `Oc1[nH]c2ccccc2c1/C=c1/cc2c(c(-c3ccc(F)cc3)n1)=Nc1ccccc1-2`, the growth is -60.8% (active).

In the case of `COc1ccc(-c2c(N)noc2-c2cc(OC)c3c(c2)OCCO3)cc1`, the growth is -1.87% (active).

Turning to `Nc1c(C(=O)O)cc(Cl)cc1[N+](=O)[O-]`, the growth was 96.2%.

Turning to `COc1ccc(-c2cnc(-c3ccc(F)cc3)[nH]2)cc1`, the growth is 90.3%.

For `O=C1/C=C/[C@@H](O)[C@@H]2C[C@@H](O)C[C@H]2/C=C/CCCCO1`, the growth was -36.1% (active).

Regarding `O=C(c1ccc(C(F)(F)F)c(Cl)c1)N(Cc1ccc(Cl)cc1)c1ccc(-c2cc(C(F)(F)F)[nH]n2)c(O)c1`, the growth was -11.5% (active).

With `Cc1ccc(NC(=O)c2sc3nc4c(cc3c2N)C(=O)CCC4)cc1`, the growth was 32.7%.

For the compound `COc1ccc(Cl)cc1NC(=O)c1c(NC(=O)C(F)(F)C(F)(F)F)sc2c1CCCCC2`, the growth is -16.9% (active).

On to `CCSc1ccc2c(c1)N(CCCN1CCN(C)CC1)c1ccccc1S2`, for which the growth was -3.41% (active).

On to `C=CC(=O)N[C@@H](Cc1ccc(-c2cc(Cl)cc(Cl)c2)cc1)[C@@H](O)[C@H](O)C(=O)O`, for which the growth was 101%.

In the case of `O=c1oc2cc(OS(=O)(=O)c3ccccc3)ccc2c2c1CCCCC2`, the growth is 44.3%.

Take `COc1cccc(-c2nnc(COc3ccc(-c4nc5ccc(C)cc5[nH]4)cc3OC)o2)c1`: the growth is 71%.

For the compound `CN1CCN(CC(=O)Nc2cccc(-n3cc(-c4ccncc4)c(-c4ccc(Cl)c(O)c4)n3)c2)CC1`, the growth was 10.7%.

With `O=C(Nc1ncc(Cc2ccccc2)s1)c1ccc2c(c1)OCCO2`, the growth is 28.2%.

As to `O=C(CC(O)c1ccccc1)Nc1ccccn1` (configuration not stated), the growth is 119%.

For `O=C(Nc1cccc(Cl)c1)c1cc(N=Nc2ccc([N+](=O)[O-])cc2Cl)ccc1O`, the growth is 67.8%.

`CC(C)CNC(=O)c1ccccc1C(=O)NC1(C(=O)NCC(C)C)CCCC1`: the growth was 101% and 121%.

As for `O=c1c2sc3ncc(Br)cc3c2ncn1-c1cccc(Cl)c1`, the growth was 89.8%.
